TRPML1 ag = qHTS for Agonists of the Human Mucolipin Transient Receptor Potential 1 (TRPML1) | Mucolipin-1 (Homo sapiens), Q9GZU1 | TRPML1-expressing cells, Ca2+ dye fluorescence, FDSS | activation, % (no concentration beside the values) | 410,000 compounds, 0.12% hits | AID 624414, 2012; in the data active means activation above about 50%; inconclusive means mostly about 30% to 49%; further: 0% is about no effect
Target sequence (Q9GZU1 whole entry, looked up): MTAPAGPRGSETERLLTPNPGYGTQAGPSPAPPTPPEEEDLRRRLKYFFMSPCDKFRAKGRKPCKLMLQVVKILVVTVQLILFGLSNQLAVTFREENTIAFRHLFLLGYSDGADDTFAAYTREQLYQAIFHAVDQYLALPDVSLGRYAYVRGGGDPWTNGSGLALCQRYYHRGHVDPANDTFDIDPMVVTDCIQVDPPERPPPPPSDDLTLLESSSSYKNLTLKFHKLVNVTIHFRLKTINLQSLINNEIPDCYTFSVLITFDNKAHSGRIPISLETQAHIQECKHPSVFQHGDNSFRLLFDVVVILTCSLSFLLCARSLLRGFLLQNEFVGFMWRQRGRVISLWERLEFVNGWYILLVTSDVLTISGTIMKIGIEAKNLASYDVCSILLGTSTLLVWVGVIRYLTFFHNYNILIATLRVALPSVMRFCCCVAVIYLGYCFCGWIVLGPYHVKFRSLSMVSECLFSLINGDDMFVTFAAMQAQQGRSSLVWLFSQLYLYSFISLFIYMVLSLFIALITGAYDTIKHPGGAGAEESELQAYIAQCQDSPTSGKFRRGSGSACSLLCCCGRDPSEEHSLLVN
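In this qHTS format, compounds were pin-transferred onto Ca8-dye-loaded TRPML1-DL cells induced with Tet overnight, and intracellular Ca2+ fluorescence was recorded kinetically for 110 s after a 10 s baseline. A subsequent 4uM final 54-4 (EC80) addition followed by a second 110 s read served as the antagonist phase.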
TRPV1 ag = HTS Assay for Compounds that Act as Agonists of the Vanilloid Receptor 1. Transient receptor potential cation channel subfamily V member 1 (Homo sapiens), Q8NER1. TRPV1-expressing cells, Fluo-8 calcium influx, agonist mode. activation, % at 8.33 µM. 320,000 compounds, 0.19% hits; in the data active means activation above about 80%; inconclusive means between about 30% and that limit; further: 0% is about no effect
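Cells expressing TRPV1 were dye-loaded with Fluo-8 and read kinetically: 10 s baseline, 3 min after compound (agonist portion), then 2 min after EC20 capsaicin (allosteric enhancer portion). Calcium-bound dye fluorescence at 480/520 nm.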
TRPML1 inh = qHTS for Inhibitors of the Human Mucolipin Transient Receptor Potential 1 (TRPML1); activity change, negative = inhibition, % (test concentration not listed); AID 624415, 2012; TRPML1-inducible cells, Ca2+ dye fluorescence, FDSS; stronger effect = lower value; inhibition of EC80 agonist-evoked calcium signal; Mucolipin-1 (Homo sapiens), Q9GZU1; 390,000 compounds, 0.02% hits; in the data active means activity change below about -50%; inconclusive means between about -30% and that limit;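 further: stimulus is agonist 54-4 at its EC80 concentration; on the % scale 0 is the no-effect control and ±100 the full control effect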
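TRPML1-DL cells, Tet-induced overnight (~16 h, 37 °C) at 1,500 cells/well, were loaded with Ca8 no-wash dye plus quencher for 45-90 min at room temperature. Compounds were pinned during FDSS kinetic reading; agonist 54-4 at EC80 (4 uM final) then added.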
TRHR enhancer-1 = qHTS for Small Molecule Agonists and Allosteric Enhancers of Human TRH Receptor: Primary Screen for Enhancers | Thyrotropin-releasing hormone receptor (Homo sapiens), P34981 | TRHR cells, fluo-8 calcium fluorescence, EC20 TRH enhancement | enhancement, % at 2 µM | 360,000 compounds, 0.66% hits | AID 493056, 2011; in the data active means enhancement above about 30%; further: 0% is about no effect
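TRHR-expressing cells loaded with fluo-8 calcium dye were read kinetically (ex 480/em 530) during compound addition, then stimulated with an EC20 of TRH (10 nM final). Enhancement of the Gq-mediated intracellular calcium response was scored.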
TRHR agonist-1 = qHTS for Small Molecule Agonists and Allosteric Enhancers of Human TRH Receptor: Primary Screen for Agonists. Thyrotropin-releasing hormone receptor (Homo sapiens), P34981. TRHR cells, calcium flux fluo-8, FDSS agonist mode. activation, % at 2 µM. 360,000 compounds, 0.18% hits; in the data active means activation above about 30%; further: 0% is about no effect
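Agonist-mode FDSS calcium read (Ex 480/Em 530, 1 s cycles) in 1536-well TRHR cells with fluo-8 dye, after 10-cycle baseline and 23 nL compound addition; TRH at EC20 (10 nM final) added afterwards for the enhancer phase.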
TRPV1 PAM = HTS Assay for Compounds that Act as Potentiators of the Vanilloid Receptor 1; 320,000 compounds, 0.02% hits; Transient receptor potential cation channel subfamily V member 1 (Homo sapiens), Q8NER1; potentiation, % at 8.33 µM; TRPV1-expressing cells, Fluo-8 calcium influx, capsaicin EC20 potentiation; in the data active means potentiation above about 80%; inconclusive means between about 30% and that limit; further: 0% is about no effect
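Cells expressing TRPV1 were dye-loaded with Fluo-8 and read kinetically: 10 s baseline, 3 min after compound (agonist portion), then 2 min after EC20 capsaicin (allosteric enhancer portion). Calcium-bound dye fluorescence at 480/520 nm.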
TRHR enhancer-2 = qHTS for Small Molecule Agonists and Allosteric Enhancers of Human TRH Receptor: Confirmation Screen for Enhancers. shares compounds with TRHR enhancer-1. TRH receptor cell assay, enhancer confirmation qHTS. activity change, negative = inhibition, % at 46.1 µM. 970 tested, under 10 active. AID 493076, 2011;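 further: compound effect scored on response to added TRH at EC20 of 10 nM; 0% is about no effect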
TRHR agonist-2 = qHTS for Small Molecule Agonists and Allosteric Enhancers of Human TRH Receptor: Confirmation Screen for Agonists | shares compounds with TRHR enhancer-1 | TRHR-expressing cells, agonist activation read-out | Potency, µM (highest dose often 46.1 µM), for the others: at the highest dose activation, hits mostly activators | 970 compounds, 8% hits; further: potency means the concentration at half of the fitted maximal effect; 0% is about no effect; nearly all actives have a fitted effect of over 75% in size
Active calls of the source: *. Most compounds without a hit are left out; they make up all but 0.99% or so of the library. Unless noted, the call rests on the fitted dose curve; in most records, active means well fitted curve in the direction sought with a large enough effect; inconclusive means small, poorly fitted or top-dose-only effect, or another doubt; inactive means no such curve, though single readings can be large; an effect the other way counts as inactive or inconclusive.

CC(=O)NCCC1CCN(c2nc3nonc3nc2N(C)Cc2ccccc2)CC1 was read as TRPML1 ag 1, TRPV1 ag inconclusive, TRPML1 inh 24, TRHR enhancer-1 47*, TRHR agonist-1 0, TRPV1 PAM -9, TRHR enhancer-2 -4 and TRHR agonist-2 0%.
For CCN(C(=O)COC(=O)/C=C/c1ccccc1Cl)c1c(N)n(Cc2ccccc2)c(=O)[nH]c1=O the results were TRPML1 ag 0, TRPV1 ag 1, TRPML1 inh -1, TRHR enhancer-1 52*, TRHR agonist-1 1, TRPV1 PAM 8, TRHR enhancer-2 -3 and TRHR agonist-2 2%.
COc1cc(Cl)c(C)cc1N1C(=O)CN(Cc2ccccc2)C1=S was read as TRPML1 ag 4, TRPV1 ag inconclusive, TRPML1 inh -2, TRHR enhancer-1 -6, TRHR agonist-1 91*, TRPV1 PAM -15, TRHR enhancer-2 -4 and TRHR agonist-2 0%.
Screening O=C(N/C(=C/c1ccc(Br)cc1)C(=O)N1CCOCC1)c1ccc(Br)o1 returned TRPML1 ag 1, TRPV1 ag 1, TRPML1 inh 5, TRHR enhancer-1 97*, TRHR agonist-1 -1, TRPV1 PAM -5, TRHR enhancer-2 -2 and TRHR agonist-2 1%.
For O=C1NNC(c2ccccc2)=N/C1=C\c1ccco1 the results were TRPML1 ag 0, TRPV1 ag 1, TRPML1 inh -11, TRHR enhancer-1 -5, TRHR agonist-1 1 and TRPV1 PAM 9.
`COCCCNC(=O)C1CCN(c2cc(C)nc3c(-c4ccc(Cl)cc4)c(C)nn23)CC1` gave TRPML1 ag -1, TRPML1 inh 0, TRHR enhancer-1 8 and TRHR agonist-1 0.
Screening COc1cc2[nH]c(=O)n(C3CCCCC3)c(=O)c2cc1OC returned TRPML1 ag 0, TRPV1 ag -2, TRPML1 inh 42, TRHR enhancer-1 1, TRHR agonist-1 0 and TRPV1 PAM -3.
Screening Clc1ccc(OCCNCCc2ccccc2)cc1 returned TRPML1 ag 0, TRPV1 ag 5, TRPML1 inh 6, TRHR enhancer-1 43*, TRHR agonist-1 1, TRPV1 PAM -1, TRHR enhancer-2 9 and TRHR agonist-2 9%.
Screening Cc1ccc(NC(=O)CN(C)C(=O)c2cc3c(s2)CCCCC3)cc1 returned TRPML1 ag 1, TRPV1 ag 20, TRPML1 inh -29, TRHR enhancer-1 0, TRHR agonist-1 0 and TRPV1 PAM -17.
Screening N#Cc1ccc(-c2cccs2)nc1SCc1c(F)cccc1Cl returned TRPML1 ag 0, TRPML1 inh 8, TRHR enhancer-1 1 and TRHR agonist-1 3.
`COc1cccc(NC(=O)NCCc2ccc(Cl)cc2)c1` gave TRPML1 ag 0, TRPV1 ag inconclusive, TRPML1 inh 0, TRHR enhancer-1 -5, TRHR agonist-1 -1 and TRPV1 PAM -8.
Cc1ccc(NCc2cccn2-c2nnc(N3CCCCCC3)s2)cc1 was read as TRPML1 ag 3, TRPML1 inh 25, TRHR enhancer-1 9 and TRHR agonist-1 -1.
CCOC(=O)/C(C#N)=C/c1cccc(F)c1 was read as TRPML1 ag 1, TRPV1 ag 1, TRPML1 inh -15, TRHR enhancer-1 9, TRHR agonist-1 43*, TRPV1 PAM -1, TRHR enhancer-2 3 and TRHR agonist-2 7%.
`COC(=O)c1cc(C)nc2c1c(=O)nc(SCc1ccccc1Cl)n2C1CC1` gave TRPML1 ag 3, TRPML1 inh 48, TRHR enhancer-1 -7 and TRHR agonist-1 -1.
Screening CC1Cc2ccccc2N1C(=O)CSc1nnc2sc3ccccc3n12 (configuration not stated) returned TRPML1 ag 2, TRPV1 ag 9, TRPML1 inh 25, TRHR enhancer-1 63*, TRHR agonist-1 0, TRPV1 PAM -3, TRHR enhancer-2 1 and TRHR agonist-2 -1%.
`Cc1ccccc1NC(=O)CN1CCCC1` gave TRPML1 ag 0 and TRPML1 inh 8.
`CCCCOC(=O)/C(C#N)=C\c1ccc(-c2ccc(Cl)cc2)o1` gave TRPML1 ag -1, TRPML1 inh 22, TRHR enhancer-1 2 and TRHR agonist-1 2.
`C[n+]1cn(CC(O)COCc2ccccc2)c2ccccc21` (configuration not stated) gave TRPML1 ag 0, TRPV1 ag -8, TRPML1 inh 7, TRHR enhancer-1 53*, TRHR agonist-1 1, TRPV1 PAM 4, TRHR enhancer-2 -4 and TRHR agonist-2 0%.
CC(=O)N1CC(C)Oc2ccc(S(=O)(=O)NC(CC(=O)O)c3ccccc3)cc21 (configuration not stated) was read as TRPML1 ag -1, TRPV1 ag -5, TRPML1 inh 4, TRHR enhancer-1 44*, TRHR agonist-1 1, TRPV1 PAM 3, TRHR enhancer-2 -6 and TRHR agonist-2 -1%.
Screening COc1ccc(Cl)cc1C(=O)Nc1ccc(CN2CCCCC2)cc1 returned TRPML1 ag 1, TRPV1 ag -1, TRPML1 inh 14, TRHR enhancer-1 64*, TRHR agonist-1 2, TRPV1 PAM 7, TRHR enhancer-2 3 and TRHR agonist-2 7%.
